These results are taken from PubChem BioAssay.

A number with no mark means an inactive call.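 How the source made its calls: active means inhibition at or above 50% relative to wild type and mutant plate controls; inactive means inhibition below 50%.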

The inhibition is the relative decrease from the control value, in per cent.

A short description of the test: loss of swimming-algae plug formation – whole organism, Chlamydomonas reinhardtii, WT vs cilia-less mutant, absorbance, 96-well, primary screen (AID 463189).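 Further: 0% = wild type cc124 cells in DMSO and 100% = ciliumless bld1 mutant cells.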 The following applies: Chlamydomonas reinhardtii gravitaxis, OD600 absorbance, 2 days; at 10 µM; active compounds read high.
Turning to `Oc1cc(O)cc(/C=C/c2ccc(O)c(O)c2)c1`, the inhibition is 0.047%.
With `O=[N+]([O-])c1ccc(CSc2ncnc3c2ncn3[C@@H]2O[C@H](CO)[C@H](O)C2O)cc1` (stereo partly specified) the figure was -2.08%; with `Nc1ccn([C@H]2CC[C@@H](CO)O2)c(=O)n1`, -7.35%; with `CC(=O)c1ccc(S(=O)(=O)NC(=O)NC2CCCCC2)cc1`, -5.49%.
To `Nc1nc(Cl)nc2c1ncn2[C@@H]1O[C@H](CO)[C@H](O)C1O` (stereo partly specified) belongs 1.82%; to `CCC1(C)CC(=O)NC1=O` (stereo unspecified), 1.95%.
With `O=C1OC(=O)C2C3CCC(O3)C12` (stereo unspecified), the inhibition is 2.39%.
To `CCN(c1nc(N)c(C(=O)N=C(N)N)nc1Cl)C(C)C` belongs 7.11%.
Turning to `CC1C(=O)N(C)C(=O)c2nc[nH]c21` (stereo unspecified), the inhibition was 7.36%.
With `Cc1cccc(C#Cc2ccccc2)n1` the figure was 8.4%; with `O=C(O)c1cc2cc(Cc3cccnc3)ccc2o1`, -4.17%.
For `NC(N)=NC(=O)Cc1c(Cl)cccc1Cl`, the inhibition was 4.12%.
Turning to `Cc1nc2n(c(=O)c1CCN1CCC(c3noc4cc(F)ccc34)CC1)CCCC2`, the inhibition was 2.59%.
To `CN1CCc2cc(NC(=O)Nc3cccnc3)ccc21` belongs 8.14%; to `COc1ccccc1N1CCN(CCCNc2cc(=O)n(C)c(=O)n2C)CC1`, 9.94%.
With `N=C(N)SCCN` the figure was -11.5%; with `NC(=O)c1cccc(N)c1`, 3.55%.
With `NC(N)=NC(N)=Nc1cccc(Cl)c1`, the inhibition was 4.09%.
To `CN1CCN(CC/C=C2/c3ccccc3Sc3ccc(S(=O)(=O)N(C)C)cc32)CC1` belongs 19.2%; to `O=C(O)C1=CCNCC1`, 0.676%; to `CC(C)NC[C@H](O)COc1cccc2ccccc12`, 8.72%.
